Growth data for 14 molecules are collected here from PubChem BioAssay (NCI).

The structures appear in SMILES notation. The panel holds about 83,000 compounds, 20% with a hit somewhere; the sample as a whole holds those more often.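 Step 1: grow cells in 96-well plates. Step 2: add test compound at a single concentration. Step 3: incubate 48 h. Step 4: record percent growth.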 Unmarked numbers belong to inactive results. The source made the active and inactive calls. How the source made its calls: active means growth percent below 10; inactive means the rest.

Among the test systems are SR leukemia; RPMI-8226 leukemia; OVCAR-8 ovarian; OVCAR-5 ovarian; OVCAR-4 ovarian; SK-OV-3 ovarian; IGROV1 ovarian; OVCAR-3 ovarian; HS 578T breast; NCI/ADR-RES ovarian.
Experiment in all cases: NCI-60 one-dose screen, 48 h (100 = growth as untreated, 0 = no growth, -100 = all killed)
Settings in all cases: 10 µM unless noted

For the molecule `O=C(/C=C/C12c3ccccc3C(c3ccccc31)C1C(=O)NC(=O)C12)c1ccc(Cl)cc1Cl` (stereo not given), the growth in the assay on SR leukemia is 2.74% (active); in the assay on RPMI-8226 leukemia it was -22.3% (active); in the assay with OVCAR-8 ovarian, 11.1%; in the assay with OVCAR-5 ovarian, 37.6%; with OVCAR-4 ovarian it was 42.9%; in the assay on SK-OV-3 ovarian, 49.9%. The growth with IGROV1 ovarian was 23.4%; in the assay on OVCAR-3 ovarian, -29.3% (active); with HS 578T breast, 30.5%; in the assay on NCI/ADR-RES ovarian it was 5.85% (active).
In the case of `COc1cc2c(cc1-c1c(C)noc1C)ncc1nc(CN3CCOCC3)n([C@H](C)COC(F)F)c12`, the growth in the assay with SR leukemia is 33.7%; in the assay on RPMI-8226 leukemia, 10.1%; in the assay with OVCAR-8 ovarian it was 46.1%; in the assay with OVCAR-5 ovarian, 68.2%; in the assay with OVCAR-4 ovarian it was 35.9%; in the assay with SK-OV-3 ovarian, 7.42% (active). The growth is 36.2% in the assay on IGROV1 ovarian, 23.1% in the assay on OVCAR-3 ovarian, 30% in the assay with HS 578T breast and 40.8% with NCI/ADR-RES ovarian.
Consider `c1ccc2cc(Cn3cc(CSc4nc5ccccc5s4)nn3)ccc2c1`, for which the growth in the assay on SR leukemia is 103%; in the assay on RPMI-8226 leukemia it was 95.7%; in the assay with OVCAR-8 ovarian, 90.7%; with OVCAR-5 ovarian, 99.7%; in the assay with OVCAR-4 ovarian it was 98.1%; in the assay on SK-OV-3 ovarian, 93.3%. For the same molecule, the growth is 93.9% in the assay on IGROV1 ovarian, 103% in the assay on OVCAR-3 ovarian, 87.1% in the assay with HS 578T breast and 96.9% in the assay with NCI/ADR-RES ovarian.
For the molecule `CCN(CC)CCOc1ccc(Nc2ncc3cc(-c4c(Cl)cccc4Cl)c(=O)n(CCOC)c3n2)cc1`, the growth with SR leukemia is -30.8% (active); with RPMI-8226 leukemia it was 2.23% (active); in the assay on OVCAR-8 ovarian it was 9.23% (active); with OVCAR-5 ovarian it was 2.15% (active); with OVCAR-4 ovarian it was 35.3%; in the assay on SK-OV-3 ovarian, 2.93% (active). Besides, the growth with IGROV1 ovarian is -21.9% (active); with OVCAR-3 ovarian, -22% (active); in the assay with HS 578T breast it was 8.49% (active); in the assay on NCI/ADR-RES ovarian it was 6.66% (active).
Turning to `COc1cc2c3c(c4c5ccccc5[nH]c4c2c(OC)c1OC)C(=O)N(CCN1CCCCC1)C3=O`, the growth with SR leukemia is 21.6%; in the assay with RPMI-8226 leukemia, -12% (active); in the assay on OVCAR-8 ovarian, -35.5% (active); in the assay with OVCAR-5 ovarian, 52.4%; with OVCAR-4 ovarian, 15.7%; with SK-OV-3 ovarian, 54.7%. Also, the growth in the assay with IGROV1 ovarian was -68.8% (active); in the assay with OVCAR-3 ovarian, -20.7% (active); in the assay on HS 578T breast it was 52.2%; with NCI/ADR-RES ovarian it was 24.6%.
In the case of `C=C(C)[C@@H]1CC[C@]2(C(=O)N3CCN(C)CC3)CC[C@]3(C)[C@H](CC[C@@H]4[C@@](C)(CCC(=O)O)[C@H](C(=C)C)CC[C@]43C)[C@@H]12`, the growth is 56.9% in the assay on SR leukemia; 58.6% with RPMI-8226 leukemia; 88.9% with OVCAR-8 ovarian; 111% in the assay with OVCAR-5 ovarian; 97% with OVCAR-4 ovarian; 89.6% with SK-OV-3 ovarian. Besides, the growth is 104% in the assay on IGROV1 ovarian, 88.8% in the assay on OVCAR-3 ovarian, 86.7% with HS 578T breast and 92.4% in the assay with NCI/ADR-RES ovarian.
As to `O=C1c2cccnc2C(=O)c2c1c(C(=O)OCCc1ccccn1)c1ccccn21`, the growth was -10.9% (active) in the assay with SR leukemia; -27.2% (active) in the assay on RPMI-8226 leukemia; -14% (active) in the assay with OVCAR-8 ovarian; 9.08% (active) in the assay with OVCAR-5 ovarian; 4.6% (active) with OVCAR-4 ovarian; -66.5% (active) in the assay with SK-OV-3 ovarian. Besides, the growth in the assay on IGROV1 ovarian is -0.716% (active); in the assay with OVCAR-3 ovarian, -16.1% (active); with HS 578T breast it was -28.6% (active); in the assay with NCI/ADR-RES ovarian, -26.4% (active).
Regarding `CCN(CC)CCN1C(=O)c2c(c3c4ccccc4[nH]c3c3ccc4ccccc4c23)C1=O`, the growth was -22.5% (active) in the assay on SR leukemia; -33.1% (active) in the assay with RPMI-8226 leukemia; -29.1% (active) in the assay with OVCAR-8 ovarian; -85.8% (active) in the assay with OVCAR-5 ovarian; -79.5% (active) in the assay with OVCAR-4 ovarian; 83.1% with SK-OV-3 ovarian. Moreover, the growth with IGROV1 ovarian is 76.1%; in the assay with OVCAR-3 ovarian it was 109%; with HS 578T breast, 87.4%; with NCI/ADR-RES ovarian it was -40.9% (active).
Consider `O=C1OCC2=C1C(c1ccccc1)c1cc3c(cc1N2CCO)OCCO3` (stereo not given), for which the growth in the assay on SR leukemia is 19.7%; in the assay with RPMI-8226 leukemia, 27.9%; in the assay with OVCAR-8 ovarian, 32.5%; with OVCAR-5 ovarian, 37.5%; in the assay on OVCAR-4 ovarian it was 31.1%; with SK-OV-3 ovarian, 22.4%. Further, the growth with IGROV1 ovarian is 17.8%; in the assay on OVCAR-3 ovarian, -56.3% (active); in the assay on HS 578T breast, -9.64% (active); in the assay with NCI/ADR-RES ovarian, -26.8% (active).
As to `C#COc1cccc(Nc2ncnc3cc(NC(=O)[C@H](C)Cl)ccc23)c1`, the growth in the assay on SR leukemia is 92.6% [6.25 µM]; with RPMI-8226 leukemia, 100% [6.25 µM]; in the assay on OVCAR-8 ovarian, 9.3% [6.25 µM] (active); in the assay with OVCAR-5 ovarian, 25% [6.25 µM]; in the assay with OVCAR-4 ovarian it was 56.6% [6.25 µM]; with SK-OV-3 ovarian it was 3.8% [6.25 µM] (active). Besides, the growth in the assay with IGROV1 ovarian was 9.75% [6.25 µM] (active); in the assay with OVCAR-3 ovarian it was 7.9% [6.25 µM] (active); in the assay with HS 578T breast it was 24.8% [6.25 µM]; with NCI/ADR-RES ovarian, 14.8% [6.25 µM].
`CS(=O)(=O)Nc1cc(-c2ccc3ncnc(Nc4ccc5c(cnn5Cc5ccncc5)c4)c3c2)cnc1Cl`: the growth in the assay on SR leukemia was 44.6%; with RPMI-8226 leukemia it was 64.3%; in the assay on OVCAR-8 ovarian, 82.5%; with OVCAR-5 ovarian it was 59%; in the assay with OVCAR-4 ovarian it was 84.8%; in the assay on SK-OV-3 ovarian, 54.9%. In addition, the growth with IGROV1 ovarian was 0.593% (active); in the assay on OVCAR-3 ovarian, 37%; in the assay on HS 578T breast, -6.14% (active); in the assay on NCI/ADR-RES ovarian it was 88.2%.
Consider `CCN1CCN(CCNc2nccc(-c3c(-c4ccc(F)c(O)c4)nc4occn34)n2)S1(=O)=O`, for which the growth in the assay with SR leukemia was 29.5%; in the assay with RPMI-8226 leukemia, -22.7% (active); with OVCAR-8 ovarian it was 11.7%; with OVCAR-5 ovarian, 102%; with OVCAR-4 ovarian, 19.8%; with SK-OV-3 ovarian, 54%. For the same molecule, the growth in the assay on IGROV1 ovarian was 44.2%; with OVCAR-3 ovarian, 39.4%; with HS 578T breast, 42.6%; with NCI/ADR-RES ovarian it was 12.3%.
`O=C(NCCCCCCNC(=O)OCc1ccc2c(Cl)cc(Cl)c(O)c2n1)OCc1ccc2c(Cl)cc(Cl)c(O)c2n1`: the growth in the assay with SR leukemia is 4.84% (active); in the assay on RPMI-8226 leukemia it was -17.4% (active); in the assay on OVCAR-8 ovarian it was -32.6% (active); in the assay with OVCAR-5 ovarian, -89.6% (active); with OVCAR-4 ovarian, -56.9% (active); with SK-OV-3 ovarian, 42.9%. Besides, the growth in the assay with IGROV1 ovarian was -88.3% (active); in the assay on OVCAR-3 ovarian, -73.6% (active); with HS 578T breast, -15.1% (active); in the assay with NCI/ADR-RES ovarian it was -12.5% (active).
In the case of `N[C@@H]1CCC[C@H]1NCCCCN1C(=O)c2cccc3cc([N+](=O)[O-])cc(c23)C1=O`, the growth is 4.54% (active) in the assay on SR leukemia; 41.4% in the assay on RPMI-8226 leukemia; 32.5% in the assay on OVCAR-8 ovarian; 72.5% with OVCAR-5 ovarian; 36.6% with OVCAR-4 ovarian; 34% in the assay on SK-OV-3 ovarian. Moreover, the growth was 25.6% with IGROV1 ovarian, 45.6% in the assay on OVCAR-3 ovarian, 64.7% in the assay with HS 578T breast and 73.4% in the assay with NCI/ADR-RES ovarian.
